About 64,000 (15%) of roughly 420,000 compounds were called active. Not shown: some 27% with an inconclusive outcome. Calls come from the whole dose curve; as a rule, active = well fitted inhibition curve with a large enough effect; inconclusive = small, poorly fitted or top-dose-only effect; inactive = flat fitted curve, though single readings scatter. Only a sample is shown. A call without a number means that no potency is given here.
Assay: qHTS for Inhibitors of human tyrosyl-DNA phosphodiesterase 1 (TDP1): qHTS in cells in absence of CPT; note: nearly all actives have a fitted effect of over 55% in size
Details: DT40 Tdp1-/- hTDP1 cells, no CPT, ATP luminescence, 48 h; activity change, negative = growth inhibition: at 46.2 µM (top of the series)
Method in brief: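 DT40 Tdp1-/-;hTDP1 cells, no CPT (DMSO vehicle only), 400 cells/well; compounds pin-transferred; ≥48 hr, 37 °C; CellTiter-Glo 30 min RT dark, luminescence read.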
Potency is the fitted concentration of half-maximal effect.

**Q.** With C=CCOc1ccc(/C=C/C(=O)OCC(=O)NCC2CCCO2)cc1 (stereo not given) as the compound, how does the Potency read?
**A.** The Potency was “inactive”.

**Q.** With NN=C(NN=Cc1ccccc1)c1ccccc1 as the compound, how does the Potency read?
**A.** The Potency was 20.6 µM (active).

**Q.** Which Potency does the source give for NC(=O)CSc1nc2c(oc3ccccc32)c(=O)n1Cc1ccccc1 here?
**A.** The Potency was “inactive”.

**Q.** Which Potency does the source give for O=NN(CCCl)C(=O)NCCc1cccc[n+]1[O-] here?
**A.** The Potency was “inactive”.

**Q.** With CCn1c(CN2C(=O)CSc3ccccc32)n[nH]c1=S as the compound, how does the Potency read?
**A.** Its Potency is “inactive”.

**Q.** Which Potency does the source give for Nc1ccc(C(=O)N2CCN(S(=O)(=O)c3ccc(Cl)cc3)CC2)cc1[N+](=O)[O-] here?
**A.** Its Potency is “inactive”.

**Q.** For Cc1ccccc1OCC(=O)NCC(=O)OCC(=O)c1ccc2ccccc2c1, which Potency is on record?
**A.** Its Potency is “inactive”.

**Q.** With O=C(NCCN1CCOCC1)Nc1cccc(Cl)c1 as the compound, how does the Potency read?
**A.** Its Potency is “inactive”.

**Q.** For COc1ccccc1-c1ccnc(-n2ncc(C(=O)NCCc3ccncc3)c2C)n1, which Potency is on record?
**A.** The Potency was “inactive”.

**Q.** Which Potency does the source give for Nc1ccc(S(=O)(=O)NC(=O)c2ccccc2)cc1 here?
**A.** Its Potency is “inactive”.

**Q.** With CNC(=S)NNC(=O)c1oc2nc(-c3ccccc3)cc(-c3ccco3)c2c1N as the compound, how does the Potency read?
**A.** The Potency was “inactive”.

**Q.** For CCOc1ccc(Cn2nnc(C(=O)NCc3ccccc3)c2N)cc1, which Potency is on record?
**A.** Its Potency is “inactive”.

**Q.** With CCc1cccc(NC(=O)CCCN2C(=O)C(c3ccccc3)Oc3cccnc32)c1 (stereo not given) as the compound, how does the Potency read?
**A.** Its Potency is “inactive”.

**Q.** Which Potency does the source give for OC(COc1ccc(CN2CCSCC2)cc1)CN1CCCCC1 (stereo not given) here?
**A.** The Potency was “inactive”.

**Q.** Which Potency does the source give for CCOc1cc(NC(=O)CCl)c(OCC)cc1NC(C)=O here?
**A.** Its Potency is 16.4 µM (active).

**Q.** With CC(C)N(c1ccccc1)c1ncnc(NCCC(=O)O)c1[N+](=O)[O-] as the compound, how does the Potency read?
**A.** The Potency was “inactive”.

**Q.** With Cn1cc(-c2ccccc2)cc(C#N)c1=O as the compound, how does the Potency read?
**A.** The Potency was “inactive”.

**Q.** With NC(=S)NN=C1CCCC(C(F)(F)F)C1 (stereo not given) as the compound, how does the Potency read?
**A.** The Potency was 23.1 µM (active).

**Q.** Which Potency does the source give for COc1ccc(CCNS(=O)(=O)c2cccc([N+](=O)[O-])c2)cc1 here?
**A.** Its Potency is “inactive”.

**Q.** With Cc1cccc(C(=O)N2CCc3c([nH]c4ccccc34)C2CC(C)C)n1 (stereo not given) as the compound, how does the Potency read?
**A.** The Potency was “inactive”.

**Q.** For CN(C)CCN(C(=O)C1CCCCC1)c1nc2cc3c(cc2s1)OCO3, which Potency is on record?
**A.** The Potency was “inactive”.

**Q.** For O=c1cc(CSc2ccccn2)nc(N2CCN(c3ccccc3)CC2)[nH]1, which Potency is on record?
**A.** The Potency was “inactive”.

**Q.** Which Potency does the source give for Cc1ccc(NC(=O)Cc2nnc(SCC(=O)Nc3nncs3)n2C)cc1 here?
**A.** Its Potency is “inactive”.

**Q.** For O=C(CN1CCN(c2ccccn2)CC1)N1CCc2ccccc21, which Potency is on record?
**A.** The Potency was “inactive”.

**Q.** For COC(=O)c1sccc1-n1cccc1C(=O)C(=O)N1CCCCC1, which Potency is on record?
**A.** Its Potency is “inactive”.

**Q.** Which Potency does the source give for COc1ccccc1-c1noc(CSc2nc(C)cc(=O)[nH]2)n1 here?
**A.** The Potency was “inactive”.

**Q.** Which Potency does the source give for COc1cccc(-c2cnc3c(NC(C)=O)cc(-c4cc(F)ccc4OC)cn23)c1 here?
**A.** Its Potency is 23.1 µM (active).

**Q.** For CC1CCCN(C(C(=O)Nc2ccc(C(C)C)cc2)c2ccc3c(c2)OCO3)C1 (stereo not given), which Potency is on record?
**A.** The Potency was 18.4 µM (active).

**Q.** With N#CC1=C(N)Oc2c(sc3ccccc23)C1c1ccco1 (stereo not given) as the compound, how does the Potency read?
**A.** The Potency was 5.17 µM (active).

**Q.** Which Potency does the source give for CC(=NNC(=O)c1ccc2nc[nH]c2c1)c1ccc(Br)cc1 here?
**A.** Its Potency is “inactive”.

**Q.** Which Potency does the source give for COc1cccc(C(=O)NCC(=O)OCc2cc(=O)n3ccsc3n2)c1 here?
**A.** The Potency was “inactive”.

**Q.** For CCOC(CNC(=O)C(=O)NCC(c1ccco1)N1CCN(c2ccc(OC)cc2)CC1)OCC (stereo not given), which Potency is on record?
**A.** Its Potency is “inactive”.

**Q.** Which Potency does the source give for O=C(OCC(=O)c1cccs1)c1ccc([N+](=O)[O-])o1 here?
**A.** The Potency was “inactive”.

**Q.** With NC(=O)C1(N2CCCC2)CCN(Cc2ccccc2)CC1 as the compound, how does the Potency read?
**A.** Its Potency is “inactive”.

**Q.** With CC(=O)N1c2ccc(S(=O)(=O)N3CCC(C(=O)N4CCN(c5ccccc5)CC4)CC3)cc2CC1C (stereo not given) as the compound, how does the Potency read?
**A.** Its Potency is 20.6 µM (active).

**Q.** For Cc1ccc2c(C(=O)CN3CCCC3)c(C)[nH]c2c1, which Potency is on record?
**A.** The Potency was “inactive”.

**Q.** For CN(c1cccc(NC(=O)Nc2ccc(Cl)cc2)c1)S(C)(=O)=O, which Potency is on record?
**A.** The Potency was 25.9 µM (active).

**Q.** With O=P(O)(CP(=O)(c1ccccc1)c1ccccc1)c1ccccc1O as the compound, how does the Potency read?
**A.** The Potency was “inactive”.

**Q.** For Nc1ncnc2c1ncn2[C@@H]1O[C@H](C(=O)NCC(F)(F)F)[C@@H](O)[C@H]1O, which Potency is on record?
**A.** Its Potency is “inactive”.

**Q.** For CCOc1ccc(NS(=O)(=O)c2ccc(OCC(=O)NCCCOC)cc2)cc1, which Potency is on record?
**A.** The Potency was “inactive”.

**Q.** For O=C(COc1ccc2c(c1)CCC2)N1CCN(c2ccc(F)cc2)CC1, which Potency is on record?
**A.** Its Potency is “inactive”.

**Q.** Which Potency does the source give for CCNC(=O)c1c(O)c2cccc3c2n(c1=O)CC3 here?
**A.** The Potency was 23.1 µM (active).

**Q.** For COc1ccc(Cl)cc1NC(=O)CSc1nc2ccccc2c2nc(-c3ccccc3)nn12, which Potency is on record?
**A.** Its Potency is “inactive”.

**Q.** Which Potency does the source give for CC(=O)c1ccc(N2C(=NC(=O)C(C)C)SC3CS(=O)(=O)CC32)cc1 (stereo not given) here?
**A.** Its Potency is “inactive”.

**Q.** With O=C(NC1CCC(O)CC1)c1ccc(S(=O)(=O)NCc2ccco2)cc1 (stereo not given) as the compound, how does the Potency read?
**A.** The Potency was “inactive”.

**Q.** With Cc1onc(-c2ccccc2)c1C(=O)N1CCOCC1 as the compound, how does the Potency read?
**A.** The Potency was “inactive”.

**Q.** With O=C(OCC(=O)N1CCc2ccccc21)c1ccc([N+](=O)[O-])cc1 as the compound, how does the Potency read?
**A.** Its Potency is 29.1 µM (active).

**Q.** Which Potency does the source give for Cc1ccc(C)c(SCc2nc3sc(C(=O)O)c(C)c3c(=O)[nH]2)c1 here?
**A.** The Potency was “inactive”.

**Q.** Which Potency does the source give for CC(C)CN(CC(C)C)C(=O)CN1c2cccc3cccc(c23)S1(=O)=O here?
**A.** The Potency was “inactive”.

**Q.** Which Potency does the source give for CCCC(=O)N1CCC1(C)C(=O)NCc1ccc(C(C)C)cc1 (stereo not given) here?
**A.** The Potency was “inactive”.

**Q.** For O=C(OCC1OC(Oc2ccc(O)cc2)C(O)C(O)C1O)c1ccccc1 (stereo not given), which Potency is on record?
**A.** The Potency was “inactive”.

**Q.** With COc1cccc(-c2nn(-c3ccccc3)cc2/C=C(\C#N)C(=O)NCCCn2ccnc2)c1 as the compound, how does the Potency read?
**A.** Its Potency is 20.6 µM (active).

**Q.** With CC(C)C(=O)OCC(=O)Nc1ccc2c(c1)CCC2 as the compound, how does the Potency read?
**A.** The Potency was “inactive”.

**Q.** Which Potency does the source give for CCOC(=O)C1CCN(C(=O)c2ccc3c(=O)n4nc(Nc5ccccc5CC)sc4nc3c2)CC1 here?
**A.** Its Potency is 10.3 µM (active).

**Q.** Which Potency does the source give for Cc1ccc(NC(=O)O/N=C/c2cccc([N+](=O)[O-])c2)cc1 here?
**A.** Its Potency is “inactive”.

**Q.** Which Potency does the source give for Cc1ccccc1NC(=O)c1cnn(-c2ccccc2)c1NC(=O)c1ccco1 here?
**A.** Its Potency is “inactive”.

**Q.** For CSc1nnc(CNC(=O)c2ccccc2)n1-c1ccc(F)cc1, which Potency is on record?
**A.** Its Potency is “inactive”.

**Q.** Which Potency does the source give for CCOC(=O)CN/C=C(\C#N)c1ccc(F)cc1 here?
**A.** Its Potency is “inactive”.

**Q.** With Cc1ccc(CN2CCN(c3ccccc3Cl)CC2)o1 as the compound, how does the Potency read?
**A.** Its Potency is “inactive”.

**Q.** For Cc1ccc(CN2CCCOCCS2(=O)=O)cc1, which Potency is on record?
**A.** Its Potency is “inactive”.

**Q.** With CC(NC(=O)c1ccco1)c1ccc2c(c1)OCO2 (stereo not given) as the compound, how does the Potency read?
**A.** The Potency was “inactive”.

**Q.** For C=CCN(CC=C)C(=O)COC(=O)c1n[nH]c2ccccc12, which Potency is on record?
**A.** Its Potency is “inactive”.

**Q.** Which Potency does the source give for O=C(O)C1=C/C(=C/C=[N+]2c3cc(O)c(O[C@H]4OC(CO)[C@@H](O)[C@@H](O)[C@@H]4O)cc3C[C@@H]2C(=O)[O-])C[C@H](C(=O)O)N1 (stereo not given in full) here?
**A.** The Potency was “inactive”.

**Q.** With CCOC(=O)c1sc(NC(=O)CSc2ncccn2)c(C#N)c1C as the compound, how does the Potency read?
**A.** Its Potency is “inactive”.

**Q.** With Cn1c(NC(=O)c2ccc3c(c2)OCO3)cc(=O)n(C)c1=O as the compound, how does the Potency read?
**A.** The Potency was “inactive”.

Reference: PubChem BioAssay AID686978 (National Center for Advancing Translational Sciences (NCATS), 2013)
